Laboratory results taken from PubChem BioAssay (NCI).
This is part of a sample that, as a whole, favours compounds with a hit. Of some 83,000 tested, about 20% had one in any assay.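 Plates (96-well) were seeded with cells, treated with compound at one concentration, and incubated for 48 hours before percent growth was determined.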 Unmarked numbers belong to inactive results. Active and inactive are the calls of the source. The calls were made as follows: active = growth percent below 10; inactive = the rest.

What was measured:
Experiment in all cases: NCI-60 one-dose screen, 48 h (100 = growth as untreated, 0 = no growth, -100 = all killed)
Settings in all cases: 10 µM unless noted
NCI-H23 lung = tested on: NCI-H23 lung
NCI-H226 lung = tested on: NCI-H226 lung
NCI-H322M lung = tested on: NCI-H322M lung
HOP-62 NSCLC = tested on: HOP-62 NSCLC
NCI-H460 lung = tested on: NCI-H460 lung
HOP-92 NSCLC = tested on: HOP-92 NSCLC
NCI-H522 lung = tested on: NCI-H522 lung
A549/ATCC NSCLC = tested on: A549/ATCC NSCLC
786-0 renal = tested on: 786-0 renal
COLO 205 colon = tested on: COLO 205 colon
DU-145 prostate = tested on: DU-145 prostate
K-562 leukemia = tested on: K-562 leukemia
MALME-3M melanoma = tested on: MALME-3M melanoma
MDA-MB-231 breast = tested on: MDA-MB-231 breast
RXF 393 renal = tested on: RXF 393 renal
SF-268 CNS = tested on: SF-268 CNS
SF-295 CNS = tested on: SF-295 CNS
SF-539 CNS = tested on: SF-539 CNS
UACC-257 melanoma = tested on: UACC-257 melanoma
M14 melanoma = tested on: M14 melanoma

Structure (SMILES) | growth (NCI-H23 lung) | growth (NCI-H226 lung) | growth (NCI-H322M lung) | growth (HOP-62 NSCLC) | growth (NCI-H460 lung) | growth (HOP-92 NSCLC) | growth (NCI-H522 lung) | growth (A549/ATCC NSCLC) | growth (786-0 renal) | growth (COLO 205 colon) | growth (DU-145 prostate) | growth (K-562 leukemia) | growth (MALME-3M melanoma) | growth (MDA-MB-231 breast) | growth (RXF 393 renal) | growth (SF-268 CNS) | growth (SF-295 CNS) | growth (SF-539 CNS) | growth (UACC-257 melanoma) | growth (M14 melanoma)
C#CCOc1cccc(Nc2ncnc3cc(NC(=O)CCl)ccc23)c1 | -65% (active) | -26.7% (active) | -13.9% (active) | -61.6% (active) | -55.3% (active) | -76.9% (active) | -76.1% (active) | -59.4% (active) | -69.1% (active) | -79.9% (active) | -77.1% (active) | -43% (active) | -73.4% (active) | -78.9% (active) | -75.6% (active) | -55.8% (active) | -92.8% (active) | -80.4% (active) | -43.3% (active) | -56.1% (active)
COCCn1cc(-c2csc(-c3c[nH]c4ccccc34)n2)c2cccnc21 | 42.2% | 60.9% | 61% | 38.2% | 18.8% | 55.5% | -33.6% (active) | 25% | 43.5% | -8.68% (active) | 62.3% | 18.1% | 52.3% | 35% | 72.2% | 50.1% | 25.8% | 43.5% | 45.9% | 18.6%
COC12C=C/C(=C(/C(=O)OCCSc3ccnn3C)C(=O)CCCCCCCCC3(OC)C=C/C(=C(/C(=O)OCCSc4ccnn4C)C(=O)CCCCCCCC1)O3)O2 | -44% (active) | -53.6% (active) | 11.6% | 27.9% | 3.85% (active) | -18.9% (active) | -17.3% (active) | 5.51% (active) | -29.2% (active) | -41.7% (active) | 23% | 1.16% (active) | -32.2% (active) | -11% (active) | -79.1% (active) | 16% | -3.35% (active) | -0.264% (active) | 40.3% | -3.79% (active)
C=CC(=O)Nc1cccc(Oc2nccc(Nc3nnc(-c4ccc(Br)cc4)s3)n2)c1 | 90.8% | 105% | 110% | 91% | 101% | 92% | 84.4% | 100% | 101% | 108% | 103% | 92.6% | 112% | 88.2% | 101% | 93.6% | 96% | 99.7% | 105% | 116%
CCN1C(=O)N(c2ccccc2)C2NC(=S)N(/N=C/C=C/c3ccccc3OC)C21 (stereo not given) | 39.6% | 49.9% | 41.8% | 35.1% | 3.66% (active) | 43.4% | 9.88% (active) | 24.1% | 26% | 6.54% (active) | 5.45% (active) | 9.41% (active) | 40.9% | 16.7% | 62.2% | 47.3% | 14.2% | -13.3% (active) | 22% | 11.2%
CCN(CC)C(=O)CC1=C(C)/C(=C/c2[nH]c(-c3ccc[nH]3)cc2OC)N=C1C | 34% | 20% | 37.1% | 33.1% | 9.17% (active) | -14.8% (active) | 10.1% | 4.73% (active) | -13.3% (active) | 15.9% | 34.8% | 6.08% (active) | 1.07% (active) | -0.929% (active) | 35.9% | 21.7% | -51.6% (active) | 20.6% | 5.68% (active) | -55.8% (active)
CCCCCc1ccc(S(=O)(=O)Nc2ccc3nc(N)oc3c2)cc1 | 40.2% | 46.3% | 96.9% | 78.5% | 60.8% | 19.5% | 43.7% | 53.2% | 72.4% | 72.4% | 74.2% | 27.9% | 89.8% | 64.3% | 77.4% | 51.1% | 30.8% | 71.3% | 34.4% | 73.1%
O=C1Nc2ccc(Cl)cc2/C1=C/c1ccc[nH]1 | 66.3% | 97.4% | 69.4% | 95.8% | 82.3% | 133% | 71.4% | 90.3% | 108% | 126% | 83.6% | 100% | 99.1% | 40.7% | 74% | 96.4% | 109% | 88.6% | 118% | 78.4%
C=C(C)[C@@H]1CC[C@]2(CO)CC[C@]3(C)[C@H](CC[C@@H]4[C@@](C)(CCCN)[C@H](C(=C)C)CC[C@]43C)[C@@H]12 | -70.1% (active) | 13.1% | -53.9% (active) | -62.8% (active) | -93.8% (active) | -41% (active) | -48.6% (active) | -68.8% (active) | -98.5% (active) | -58% (active) | -44.8% (active) | -5.14% (active) | -94.7% (active) | -96.3% (active) | -85.3% (active) | -41.9% (active) | -75.5% (active) | -97.1% (active) | -78.9% (active) | -74.9% (active)
O=[N+]([O-])c1ccccc1Sc1ccccc1[N+](=O)[O-] | 93.7% | 98.5% | 91.4% | 92.8% | 103% | 78.6% | 87.8% | 87.2% | 93.4% | 110% | 104% | 97.5% | 92.4% | 105% | 98.1% | 88% | 101% | 94.8% | 107% | 100%
O=C(CCCCCCCC(=O)N1CCCCC1)N1CCCCC1 | 94.6% | 109% | 115% | 110% | 98.7% | 98.8% | 88.8% | 102% | 105% | 113% | 106% | 114% | 115% | 94.1% | 123% | 104% | 117% | 103% | 89.3% | 102%
CC/C(=C(/c1ccc(O)cc1)c1ccc(OCCN2CCCCC2)cc1)c1ccc(OC)cc1 | 79.2% | 103% | 90.2% | 83.5% | 57.4% | 70.2% | 74.7% | 64.4% | 57.1% | -28.9% (active) | 71.3% | -30.8% (active) | -28.3% (active) | 55.1% | 68.4% | 62.6% | 86.9% | 86.3% | 81% | -61.2% (active)
COc1ccc(OC)c(Nc2nnc(-c3cc(OC)c(OC)c(OC)c3)o2)c1 | 90.5% | 96.6% | 98.4% | 94.7% | 107% | 107% | 76.6% | 101% | 95% | 104% | 101% | 95.8% | 88.8% | 88.9% | 110% | 99.6% | 101% | 91.3% | 112% | 101%
C1CCC(N2CN3c4nonc4N4CN(C5CCCCC5)CN5c6nonc6N(C2)C3C45)CC1 (stereo not given) | 98.4% | 96.4% | 95.6% | 97.2% | 99.4% | 82.1% | 92.1% | 92.4% | 108% | 107% | 104% | 82.1% | 91.5% | 106% | 103% | 96.5% | 91.6% | 101% | 99.2% | 96%
CC(C)(C)c1ccc(C(=O)N/N=C/c2ccc(O)cc2O)cc1 | 19.1% | 12.1% | 26.8% | 17.9% | 0.52% (active) | 33.6% | 33.4% | 11.8% | 19.7% | 14.7% | 24.5% | 14.2% | 11.9% | 35.1% | -4% (active) | 19.9% | 16.6% | 11.2% | 3.68% (active) | -10.3% (active)
CNC(=O)c1cc(Oc2ccc3c(c2)sc2nc(-c4ccc(NC(=O)[C@@H](NC(=O)OC)C(C)C)cc4)cn23)ccn1 | 77.6% | 56.9% | 107% | 82.5% | 87.6% | 61.7% | 43.6% | 80.8% | 87.4% | 63.9% | 84.8% | 47.3% | 49.4% | 71.9% | 85.3% | 82.5% | 68.7% | 88.2% | 59.5% | 64.1%
